From PubChem BioAssay
MEKK3 PB1 HTS: modulators (inhibitors or enhancers) of MEK5 binding to human MEKK3 PB1 domain | bead-based flow cytometry, Alexa488-MEK5 binding to MEKK3; actives lie on both sides; 0 = blocked by unlabeled MEK5, 100 = vehicle | AID 1529 | actives 1.4% (n = 290,000) | Q99759 | binding response (% of control), % at 10 µM;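 active = binding response more than 3 SD above or below the average of its plate-row segment, actives on both sides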;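 also: Alexa488 bead fluorescence after subtracting the streptavidin-only scavenger bead signal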
MEKK2 mut-MEK5: signal of MEK5 binding to mutant human MEKK2 PB1 domain. bead flow cytometry, Alexa488-MEK5 binding to MEKK2 mutant. percent response, % at 10 µM. actives 0.35% (n = 290,000). AID 1530; in the data active = percent response above about 24%, passing the limit was not always enough
GRK2 inh: human GRK2 inhibition via aptamer displacement; P25098; actives 0.59% (n = 330,000); bead flow cytometry, FAM-aptamer displacement from GRK2; AID 488847; inhibition of aptamer binding, % at 10 µM;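 active = inhibition of aptamer binding above 40%, roughly 3 SD of noise, on plates passing a quality check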;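 also: median bead fluorescence of bound FAM aptamer so fluorescent compounds give negative values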
Target sequence (P25098 whole entry, looked up): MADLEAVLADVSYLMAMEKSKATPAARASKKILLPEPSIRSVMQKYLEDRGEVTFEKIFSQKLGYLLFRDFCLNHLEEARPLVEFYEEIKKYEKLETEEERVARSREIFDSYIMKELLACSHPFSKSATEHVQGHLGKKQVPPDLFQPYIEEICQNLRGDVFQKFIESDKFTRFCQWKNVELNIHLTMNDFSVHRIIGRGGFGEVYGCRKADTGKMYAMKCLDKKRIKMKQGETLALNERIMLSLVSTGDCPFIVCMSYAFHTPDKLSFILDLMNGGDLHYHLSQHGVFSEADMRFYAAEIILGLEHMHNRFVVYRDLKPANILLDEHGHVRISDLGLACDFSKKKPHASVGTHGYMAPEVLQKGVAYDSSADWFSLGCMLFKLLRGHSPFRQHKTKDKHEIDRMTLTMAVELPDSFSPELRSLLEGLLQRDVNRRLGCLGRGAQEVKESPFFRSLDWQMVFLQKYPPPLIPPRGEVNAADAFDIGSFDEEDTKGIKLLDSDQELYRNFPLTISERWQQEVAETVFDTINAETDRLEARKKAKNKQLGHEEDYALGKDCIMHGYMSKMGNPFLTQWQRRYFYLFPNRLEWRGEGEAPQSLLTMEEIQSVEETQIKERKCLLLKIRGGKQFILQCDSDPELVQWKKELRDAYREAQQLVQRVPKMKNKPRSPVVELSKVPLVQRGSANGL
MEKK2wt PB1 HTS: raises or lowers MEK5 binding to wildtype human MEKK2 PB1 domain; Q9Y2U5; binding response (% of control), % at 10 µM; actives 1.1% (n = 290,000); bead flow cytometry, Alexa488-MEK5 binding to MEKK2 WT; actives lie on both sides; in the data active = binding response below about 67% or above about 130%
MEKK2wt confirm: raises or lowers MEK5 binding to wildtype human MEKK2, retest; bead flow cytometry, Alexa488-MEK5 binding to MEKK2 WT; actives lie on both sides; actives 2.4% (n = 5,900); binding response (% of control), % at 10 µM; shares compounds with MEKK3 PB1 HTS; in the data active = binding response below about 16% or above about 210%; inactive = in between
MEKK2mut-MEK5: signal of MEK5 binding to mutant human MEKK2, retest; AID 1893; bead flow cytometry, Alexa488-MEK5 binding to MEKK2 mutant; shares compounds with MEKK3 PB1 HTS; percent response, % at 10 µM; actives 2% (n = 5,900); in the data active = percent response mostly above about 71%, no sharp cut-off; inactive = mostly below about 38%;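 also: higher means compound restores mutant binding toward wildtype level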
MEKK3 confirm: MEKK3-MEK5 PB1 inhibition, single concentration confirmation; bead flow cytometry, Alexa488-MEK5 binding to MEKK3; hits give low values; shares compounds with MEKK3 PB1 HTS; actives 1.8% (n = 5,900); binding response (% of control), % at 10 µM;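 active = binding response below 72% of control, or above a set upper limit, though filed actives all read lower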;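 also: 100% = DMSO only wells and 0% = binding blocked by excess unlabeled MEK5; lower values mean stronger disruption of MEK5 binding to MEKK3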
Starred values were filed as active, the others as inactive; [ ] = another dose, or the depositor's remark. This is a sample that favours compounds with a hit; in the whole collection about 2.5% have one here.

`COc1cc(O)c(C(CCN2CCN(c3ccccc3)CC2)c2ccc(N(C)C)cc2)c(OC)c1` (stereo not drawn) gave MEKK3 PB1 HTS 123.0, MEKK2 mut-MEK5 9.0, GRK2 inh 0.0, MEKK2wt PB1 HTS 151.0*, MEKK2wt confirm 143.0, MEKK2mut-MEK5 19.0 and MEKK3 confirm 104.0.
`N#CC1=C(N)C(C#N)(C#N)C2(CCC3(CC2)OCCO3)C2CC3(CC=C12)OCCO3` (stereo not drawn) gave MEKK3 PB1 HTS 13.0*[inhibitor], MEKK2 mut-MEK5 -41.0, GRK2 inh 1.0, MEKK2wt PB1 HTS 19.0*[inhibitor], MEKK2wt confirm 104.0, MEKK2mut-MEK5 1.0 and MEKK3 confirm 102.0.
Cn1c(=O)n(C)c2cc(S(=O)(=O)NCCOCCO)ccc21 was read as MEKK3 PB1 HTS 2.0*[inhibitor], MEKK2 mut-MEK5 -27.0, GRK2 inh 1.0, MEKK2wt PB1 HTS -1.0*[inhibitor], MEKK2wt confirm 103.0, MEKK2mut-MEK5 2.0 and MEKK3 confirm 102.0.
`CCOC(=O)C1=NN(C(C)=O)C2(CC(=O)N(c3ccc(C)c(C)c3)C2=O)C1` (stereo not drawn) gave MEKK3 PB1 HTS 123.0, MEKK2 mut-MEK5 1.0, GRK2 inh 4.0 and MEKK2wt PB1 HTS 105.0.
Screening COc1ccc(OC)c(/C(O)=C/C(=O)C(=O)Nc2cc(C)cc(C)c2)c1 returned MEKK3 PB1 HTS 126.0*, MEKK2 mut-MEK5 4.0, GRK2 inh 3.0, MEKK2wt PB1 HTS 120.0, MEKK2wt confirm 96.0, MEKK2mut-MEK5 -5.0 and MEKK3 confirm 97.0.
For COc1ccc(OC)c(CNC(=O)C2CCC(=O)N(CCCN3CCCC3=O)C2)c1 (stereo not drawn) the results were MEKK3 PB1 HTS 98.0, MEKK2 mut-MEK5 -2.0, GRK2 inh 4.0 and MEKK2wt PB1 HTS 102.0.
CN(C)CCCN(C(=O)c1ccc(S(=O)(=O)N2CCCCCC2)cc1)c1nc2c(F)cccc2s1 was read as MEKK3 PB1 HTS 105.0, MEKK2 mut-MEK5 14.0, GRK2 inh 3.0, MEKK2wt PB1 HTS 134.0*, MEKK2wt confirm 127.0, MEKK2mut-MEK5 10.0 and MEKK3 confirm 101.0.
Cc1ccc(OCC(O)Cn2c3ccccc3c3ccccc32)cc1 (stereo not drawn) was read as MEKK3 PB1 HTS 106.0, MEKK2 mut-MEK5 6.0, GRK2 inh 0.0 and MEKK2wt PB1 HTS 109.0.
`CCN1CCN(c2ccc(NC(=O)c3cccc(OCc4ccccc4)c3)cc2)CC1` gave MEKK3 PB1 HTS 100.0, MEKK2 mut-MEK5 34.0, GRK2 inh 0.0, MEKK2wt PB1 HTS 171.0*, MEKK2wt confirm 147.0, MEKK2mut-MEK5 27.0 and MEKK3 confirm 106.0.
Cc1ccccc1-n1c(C)nnc1SCC(=O)NNC(=O)c1ccccc1 was read as MEKK3 PB1 HTS 148.0*, MEKK2 mut-MEK5 0.0, GRK2 inh 0.0, MEKK2wt PB1 HTS 104.0, MEKK2wt confirm 93.0, MEKK2mut-MEK5 1.0 and MEKK3 confirm 95.0.
For O=[N+]([O-])c1ccc(S(=O)(=O)NCC(c2cccnc2)N2CCc3ccccc32)cc1 (stereo not drawn) the results were GRK2 inh 0.0.
`c1ccc(Nc2nc(N3CCCC3)nc(N3CCOCC3)n2)cc1` gave MEKK3 PB1 HTS 97.0, MEKK2 mut-MEK5 -7.0, GRK2 inh 0.0 and MEKK2wt PB1 HTS 92.0.
Screening COc1ccccc1NC(=O)CNC(=O)c1ccccc1C returned MEKK3 PB1 HTS 75.0*[inhibitor], MEKK2 mut-MEK5 -17.0, GRK2 inh 1.0, MEKK2wt PB1 HTS 78.0, MEKK2wt confirm 102.0, MEKK2mut-MEK5 3.0 and MEKK3 confirm 107.0.
Screening CN(CCO)C(=O)C(c1ccccc1)c1ccccc1 returned MEKK3 PB1 HTS 95.0, MEKK2 mut-MEK5 -3.0, GRK2 inh 0.0 and MEKK2wt PB1 HTS 94.0.
`O=C1c2ccccc2S(=O)(=O)c2cc(N3CCN(c4ccccc4)CC3)ccc21` gave MEKK3 PB1 HTS 101.0, MEKK2 mut-MEK5 -1.0, GRK2 inh 1.0 and MEKK2wt PB1 HTS 98.0.
CN(Cc1ccccc1)CC(O)COc1ccc(CNCCCOc2cccnc2)cc1 (stereo not drawn) was read as MEKK3 PB1 HTS 101.0, MEKK2 mut-MEK5 33.0, GRK2 inh 0.0, MEKK2wt PB1 HTS 139.0*, MEKK2wt confirm 144.0, MEKK2mut-MEK5 34.0 and MEKK3 confirm 110.0.
`Cn1cnc2cc(NC(=O)COc3ccccc3)ccc21` gave MEKK3 PB1 HTS 99.0, MEKK2 mut-MEK5 -5.0, GRK2 inh 1.0 and MEKK2wt PB1 HTS 96.0.
For CC(C)(C)NC(=S)NCc1ccc2c(c1)OCO2 the results were MEKK3 PB1 HTS 100.0, MEKK2 mut-MEK5 -2.0, GRK2 inh 2.0 and MEKK2wt PB1 HTS 100.0.
Screening CN(C)CCCN(C(=O)c1ccc(S(=O)(=O)N(C)Cc2ccccc2)cc1)c1nc2cc3c(cc2s1)OCO3 returned MEKK3 PB1 HTS 112.0, MEKK2 mut-MEK5 41.0*, GRK2 inh 0.0, MEKK2wt PB1 HTS 192.0*, MEKK2wt confirm 189.0, MEKK2mut-MEK5 45.0 and MEKK3 confirm 107.0.
For CC(=O)Nc1ccc(S(=O)(=O)Nc2cccc(-c3csc(C)n3)c2)cc1 the results were MEKK3 PB1 HTS 100.0, MEKK2 mut-MEK5 -5.0, GRK2 inh 7.0 and MEKK2wt PB1 HTS 98.0.
Cc1c(C(N)=O)sc(N)c1C(=O)OC(C)C was read as MEKK3 PB1 HTS 122.0*, MEKK2 mut-MEK5 8.0, GRK2 inh 5.0, MEKK2wt PB1 HTS 118.0, MEKK2wt confirm 103.0, MEKK2mut-MEK5 0.0 and MEKK3 confirm 106.0.
Screening COc1cc2nc(N3CCN(c4cc(C)ccc4C)CC3)nc(N)c2cc1OC returned MEKK3 PB1 HTS 106.0, MEKK2 mut-MEK5 42.0*, GRK2 inh 0.0, MEKK2wt PB1 HTS 186.0*, MEKK2wt confirm 226.0*, MEKK2mut-MEK5 75.0* and MEKK3 confirm 113.0.
For Cc1ccc(CSCC(=O)N2CCN(c3ccccc3)CC2)cc1 the results were MEKK3 PB1 HTS 131.0*, MEKK2 mut-MEK5 0.0, GRK2 inh 0.0, MEKK2wt PB1 HTS 106.0, MEKK2wt confirm 107.0, MEKK2mut-MEK5 -1.0 and MEKK3 confirm 107.0.
For CC(C)[C@H](NC(N)=O)C(=O)Nc1ccc(Oc2ccccc2)cc1 the results were MEKK3 PB1 HTS 42.0*[inhibitor], MEKK2 mut-MEK5 -18.0, GRK2 inh 1.0, MEKK2wt PB1 HTS 51.0, MEKK2wt confirm 108.0, MEKK2mut-MEK5 5.0 and MEKK3 confirm 104.0.
For Cc1ccc2nc(NC(=O)CCNS(=O)(=O)c3cccs3)sc2c1 the results were MEKK3 PB1 HTS 102.0, MEKK2 mut-MEK5 -3.0, GRK2 inh 0.0 and MEKK2wt PB1 HTS 95.0.
Screening CC1CCc2c(C(=O)Nc3cccc(-c4nn[nH]n4)c3)csc2C1 (stereo not drawn) returned MEKK3 PB1 HTS 100.0, MEKK2 mut-MEK5 1.0, GRK2 inh 3.0 and MEKK2wt PB1 HTS 97.0.
